High-throughput results deposited in PubChem BioAssay by National Center for Advancing Translational Sciences (NCATS).
Pf growth 48h = inhibits P. falciparum growth in the first generation, 48 h; P. falciparum luciferase growth in erythrocytes, 48 h; Potency, µM (doses to about 28.7 µM), usual class: inhibitors; hit rate 5.9% among 310,000; AID 504832
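Compounds are pin-transferred into medium, infected erythrocytes (2% hematocrit, 0.1% parasitemia final) are added, and plates sit one parasite generation at 37 C in 5% CO2. Detection reagent is then added and luminescence measured.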
NS1 function inh = influenza NS1 inhibition | Potency, µM (series often up to 46.1 µM) | hit rate 0.4% among 270,000; calls by dose curve; further: actives are rising curves; nearly all actives have a fitted effect of over 50% in size
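OD600 was taken as the measure of yeast growth restored by compound in an NS1-expressing S. cerevisiae strain. Cells had been washed out of glucose medium and diluted 1:100 into galactose -URA medium, pH 6.0.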
Pf growth 96h = inhibits malaria parasite growth, 96 h | hit rate 6.9% among 320,000 | Potency, µM (top dose mostly 28.7 µM), most hits filed as inhibitors | P. falciparum luciferase reporter growth, 96 h
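Two-generation exposure (96 h) targets delayed-death phenotype. Reporter parasites carrying integrated firefly luciferase, in red cells at 2% hematocrit and 0.05% parasitemia final, kept at 37 C, 5% CO2; luminescence loss indicates inhibition.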
SARS PLP yeast = inhibitors of SARS-CoV papain-like protease in yeast; Potency, µM (highest dose often 32.9 µM), usual class: activators; S. cerevisiae expressing SARS-CoV PLpro, growth rescue; AID 485353; hit rate 0.19% among 330,000; calls by dose curve; further: nearly all actives have a fitted effect of over 55% in size
Of the large screens only hits and unclear results are named; the others gave an inactive call. Most compounds without a hit are left out; they make up all but 10% or so of the library. Unless noted, the call rests on the fitted dose curve; in most records, active means well fitted inhibition curve with a large enough effect; inconclusive means small, poorly fitted or top-dose-only effect, or another doubt; inactive means no such curve, though single readings can be large or run the other way.

CCCCC1NC(=S)N(C2CCCCC2)C1=O (stereo unspecified)	none
COc1ccc(S(=O)(=O)Nc2cc3c(cc2C(C)=O)OCO3)cc1	none
O=C(NC1CCCC1)c1ccc2c(c1)N(Cc1ccccc1)CCS2	Pf growth 48h inconclusive, Pf growth 96h 10.4µM
CN(c1ccc(C(=O)N2CCN(Cc3ccccc3)CC2)cc1)S(=O)(=O)c1ccc(Cl)cc1	Pf growth 48h inconclusive
COCCCNC(=O)/C(C#N)=C/c1c(N2CCN(c3cccc(Cl)c3)CC2)nc2c(C)cccn2c1=O	Pf growth 48h inconclusive, Pf growth 96h inconclusive
CCOC(=O)[C@H]1[C@H]2COc3ccc(OC)cc3[C@@H]2N2C(=O)c3cc(OC)ccc3NC(=O)[C@@]12C	Pf growth 48h 10.4µM, Pf growth 96h inconclusive (no result: NS1 function inh)
COc1ccc(OC)c(NC(=O)c2cc(-c3cc(Cl)ccc3O)n[nH]2)c1	Pf growth 48h 1.7µM, Pf growth 96h 8.3µM
Cc1c2ccccc2c(C)c2c1ccc1ccccc12	Pf growth 48h 0.93µM, Pf growth 96h 0.66µM (no result: NS1 function inh, SARS PLP yeast)
CCC(=O)N/C(=N/c1nc(C)cc(C)n1)Nc1ccc(OC)cc1	Pf growth 96h 15µM
O=C(/C=C/c1ccncc1)c1cc(Cl)ccc1O	Pf growth 48h inconclusive, Pf growth 96h 9.3µM
Cn1ncnc2c(=O)n(C)c(=O)nc1-2	Pf growth 48h 0.93µM
COc1ccc(CCC(=O)NC2CCCCC2)cc1	Pf growth 96h 15µM (no result: SARS PLP yeast)
Cc1ccc(S(=O)(=O)NCC(=O)OCC(=O)c2cccs2)cc1	Pf growth 96h 13.1µM
CC(C(=O)Nc1nccs1)N1C(=O)c2ccccc2S1(=O)=O (stereo unspecified)	none (no result: NS1 function inh)
COc1cc(NC(=O)c2cc(-c3ccccc3Cl)on2)cc(OC)c1OC	Pf growth 96h 12µM
O=C(CNC(=O)N1CC(=O)Nc2ccccc21)Nc1cccc(F)c1	none
CCOC(=O)c1oc2ccccc2c1COC(=O)CNC(=O)c1ccc(C)cc1	none (no result: NS1 function inh)
COc1ccc(N(CC(=O)N2CCN(c3ccccc3F)CC2)S(=O)(=O)c2c(C)noc2C)cc1	Pf growth 96h 5.9µM
Cn1c(-c2sccc2OCc2ccccc2)n[nH]c1=S	Pf growth 48h 10µM, Pf growth 96h inconclusive, SARS PLP yeast inconclusive
COc1cc(CCCN2C(N)=NC[C@@H]2Cc2ccccc2)cc(OC)c1OC	Pf growth 48h 9.28µM, Pf growth 96h 9.28µM
c1ccc2sc(NCC3CCCO3)nc2c1 (stereo unspecified)	none (no result: NS1 function inh)
CCc1ccc(NC(=O)c2ccc(F)c(S(=O)(=O)N(CC)c3ccccc3)c2)cc1	Pf growth 48h 9.3µM, Pf growth 96h inconclusive
NC12CC3CC(C1)CC(O)(C3)C2	Pf growth 96h 10.4µM
S=C(NCc1ccccc1)NCc1cccc(Cl)c1	Pf growth 96h 3.7µM, SARS PLP yeast inconclusive
CCc1nnc(NS(=O)(=O)c2ccc(N/C=C\C(=O)c3cccc4ccccc34)cc2)s1	Pf growth 96h 9.28µM
Cn1c(O)c(N=NC(=O)CNC(=O)c2cccnc2)c2ccccc21	none
CCOC(=O)C1=C(C)NC(C)=C(C(=O)OCC)C1/C=C/c1ccccc1	Pf growth 48h inconclusive, Pf growth 96h inconclusive
Cc1ccc(C)c(COC(=O)c2cc(S(=O)(=O)N3CCCCC3)ccc2N2CCOCC2)c1	Pf growth 48h 15µM, Pf growth 96h inconclusive (no result: NS1 function inh)
CCOC(=O)C1(Cc2cccc(OC)c2)CCN(Cc2cccn2-c2nccs2)CC1	Pf growth 48h 11.7µM, Pf growth 96h inconclusive
COc1ccc(-c2nnc(SCC(=O)N(Cc3ccccc3)C(C)(C)C)o2)cc1OC	Pf growth 48h 11.7µM (no result: Pf growth 96h)
COCCCNC(=O)/C(C#N)=C/c1c(N2CCN(c3ccccc3)CC2)nc2c(C)cccn2c1=O	Pf growth 48h 13µM, Pf growth 96h 10µM
COc1ccc(CC2(CO)CCN(Cc3cccnc3)CC2)cc1	Pf growth 48h 10.4µM
O=C(CCl)N(c1ccccc1)C1CCS(=O)(=O)C1 (stereo unspecified)	Pf growth 48h 11.7µM, Pf growth 96h inconclusive
OCCNC(=S)NCCc1ccccc1	none
O=C(COc1cc2oc(=O)c3c(c2cc1Cl)CCC3)NCc1ccncc1	Pf growth 96h inconclusive
CC(C)CNC(=O)COC(=O)c1cc(S(=O)(=O)N2CCCCC2)ccc1N1CCOCC1	Pf growth 48h inconclusive, Pf growth 96h inconclusive
CN1CCN(C(=O)C2CCC(=O)N(CCc3cccc(F)c3)C2)CC1 (stereo unspecified)	Pf growth 48h inconclusive, Pf growth 96h 9.3µM, SARS PLP yeast inconclusive
CCc1c(C(=O)N/N=C/c2ccc(C)o2)csc1C	Pf growth 48h inconclusive, Pf growth 96h inconclusive
Cc1ccc(Cl)cc1OCC(=O)NCCOC(=O)Nc1sc(=S)n(C)c1C	none
N#Cc1cccc(NC(=O)CN2C(=O)NC(Cc3ccccc3)C2=O)c1 (stereo unspecified)	none
O=C(CSC1CC(=O)N(c2ccc(C(=O)O)cc2)C1=O)Nc1ccc(Cl)cc1 (stereo unspecified)	Pf growth 96h 12µM
CCC(=O)NC(c1ccc([N+](=O)[O-])cc1)c1c(O)ccc2ccccc12 (stereo unspecified)	Pf growth 48h 4.1µM, Pf growth 96h inconclusive
O=C(Nc1ccccc1C(=O)N1CCCCC1)c1cccs1	Pf growth 96h 6.6µM
CC1=C2C(=O)[C@@H]3[C@@H](CC=C4C[C@@H](O)CC[C@@]43C)[C@H]2CC[C@@]12O[C@H]1C[C@H](C)CN[C@H]1[C@@H]2C	none (no result: Pf growth 48h, Pf growth 96h, SARS PLP yeast)
S=C(NCCc1cccc(Cl)c1)NCc1ccccc1	Pf growth 96h inconclusive
CC(=O)C1=C(C)NC(=S)NC1c1cccc([N+](=O)[O-])c1 (stereo unspecified)	none (no result: NS1 function inh)
O=C(NCCN1CCCCC1)Nc1ccc(F)cc1	Pf growth 96h inconclusive
COCCN(Cc1nc2ccccc2c(=O)[nH]1)C(=O)COc1ccccc1-c1ccccc1	Pf growth 48h inconclusive, Pf growth 96h inconclusive (no result: NS1 function inh)
Cc1cc(N2CCN(C)CC2)nc2ccc(NC(=O)CCC3CCCC3)cc12	Pf growth 48h inconclusive, Pf growth 96h inconclusive
CN(C(=O)CSc1nnc(CN2CCCC2)n1Cc1ccccc1)c1ccccc1	Pf growth 48h 12µM, Pf growth 96h inconclusive (no result: NS1 function inh)
Cc1ccc(OCc2cc(C(=O)N3CCN(CC(=O)NC(C)C)CC3)no2)cn1	none
O=C(O)c1ccc(NC(=O)c2ccc3c(c2)C(=O)N(c2ccccc2)C3=O)cc1	none
COc1cc(/C=C(/NC(C)=O)C(=O)O)cc(Cl)c1OCc1ccc(Br)cc1	Pf growth 48h inconclusive, Pf growth 96h inconclusive
